Screens (PubChem)
A selection: hits, their analogues and other compounds. The true share with any hit is near 1.3%.
AGP1-GFP MLPCN = yeast TOR pathway AGP1-GFP modulation | S. cerevisiae AGP1-GFP multiplex flow cytometry, 3 h; GFP as percent of DMSO wells | GFP response vs DMSO, % at 10 µM | 320,000 compounds, 0.02% hits | AID 2066;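 active means GFP response relative to DMSO above a set limit, near screen average plus 3 SD, cut at about 150% in these data; inconclusive means fewer than 70 cells counted for the yeast strain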;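 further: median GFP channel fluorescence of the gated AGP1 strain per well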
CIT2-GFP yeast = alters CIT2-GFP fluorescence in TOR pathway yeast screen. S. cerevisiae CIT2-GFP strain, flow cytometry, 3 h; 100 means same as DMSO wells. 320,000 compounds, 0.065% hits. GFP response vs DMSO, % at 10 µM;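 active means GFP response relative to DMSO above a set limit, near the screen mean plus 3 SD, cut at about 150% in these data; inconclusive means Fewer than 70 cells measured for a yeast strain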;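 further: ratio of well median GFP fluorescence to mean of DMSO wells on the plate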
MEP2-GFP yeast = alters MEP2-GFP fluorescence in TOR pathway yeast screen; GFP response vs DMSO, % at 10 µM; S. cerevisiae MEP2-GFP strain, flow cytometry GFP, 3 h; 100% = DMSO control level; 330,000 compounds, 0.51% hits; AID 2016;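 active means GFP response versus DMSO above a set limit, roughly screen mean plus 3 SD, cut at about 180% in these data; inconclusive means fewer than 70 cells counted for a yeast strain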;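 further: median GFP fluorescence of the barcode-gated MEP2-GFP cells per well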
LAP4 TOR yeast = alters LAP4-GFP fluorescence in TOR pathway yeast screen; 320,000 compounds, 0.34% hits; S. cerevisiae LAP4-GFP multiplex, flow cytometry GFP, 3 h; median GFP as percent of DMSO wells; AID 2023; GFP response vs DMSO, % at 10 µM;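 active means GFP response vs DMSO above a set limit, about the screen mean plus 3 SD, cut at about 150% in these data; inconclusive means under 70 cell events counted for the yeast strain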
Efflux pump mplx = blocks antifungal efflux pumps in multiplex yeast assay; S. cerevisiae Candida pump triplex, Nile Red efflux; inhibition, % at 10 µM; 330,000 compounds, 0.44% hits; AID 485275;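 active means plate passing quality check with inhibition over a set limit, or well fluorescence over plate mean plus 4 SD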;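 further: Nile Red retained in pooled yeast measured as flow cytometry median fluorescence; 0% = buffer negative control and 100% = Enniatin B positive control; higher means more Nile Red kept so more efflux inhibition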
RPL19A-GFP yeast = modulators of TOR pathway RPL19A-GFP in S. cerevisiae | 330,000 compounds, 0.3% hits | AID 2025 | percent response vs DMSO, % at 10 µM | S. cerevisiae RPL19A-GFP strain, flow cytometry, 3 h; hits give low values;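 active means percent response vs DMSO below 50%; inconclusive means fewer than 70 events counted for the yeast strain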;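 further: median channel GFP fluorescence of the barcoded RPL19A-GFP strain; ratio of sample median GFP to plate DMSO average so 100% = DMSO; lower means less RPL19A-GFP as with rapamycin TOR inhibition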
Numbers without * were called inactive; ? = inconclusive; · = not tested or not shown; ! = repeats disagree; [ ] = dose if it differs, or a comment.

SMILES	AGP1-GFP MLPCN	CIT2-GFP yeast	MEP2-GFP yeast	LAP4 TOR yeast	Efflux pump mplx	RPL19A-GFP yeast
COc1ccc(NC(=O)COc2cc(C)cc(C)c2)cc1S(=O)(=O)N1CCCCC1	103	91	104	107	0	94
O=C(Nc1cc2c3c(c1)CC(=O)N3CCC2)C1CC1	96	98	100	94	0	90
Cn1c(=O)c2c(ncn2CCOc2ccc(Br)cc2)n(C)c1=O	101	109	109	88	0	96
CC(C)Oc1ccc(CNC(=O)CCC(=O)N2CCSc3ccccc32)cc1	94	95	102	98	0	96
CC(NC(=O)c1ccco1)C(=O)OCc1cccc(C(F)(F)F)c1 (configuration not stated)	104	89	95	105	0	95
COc1ccccc1NC(=O)Cn1nnc(-c2ccccc2NC(=O)c2ccco2)n1	103	100	195*	86	0	96
COc1ccc(N2CCN(C(=O)CN3C(=O)NC4(CCCCCC4)C3=O)CC2)cc1	92	86	100	102	0	97
Cn1c(=O)[nH]c(=O)c2c1nc(N1CCCCC1)n2CCOc1ccccc1	26	118	218*	90	0	·
Cn1cc(C(=O)NS(=O)(=O)Nc2ccc(Br)cn2)c2ccccc21	106	107	110	101	0	108
O=C1NC(=Nc2ccccc2Cl)S/C1=C\c1cccc([N+](=O)[O-])c1O	80	102	102	80	0	97
COc1ccc(CN(C)C(=O)C23CC4CC(CC(C4)C2)C3)c(OC)c1	?	?	?	?	0	47*[may fluoresce violet]
CCOC(=O)[C@H]1[C@H]2COc3ccc(Cl)cc3[C@@H]2N2C(=O)c3ccc(Cl)cc3NC(=O)[C@@]12C	104	99	107	90	0	100
COC(=O)C(Cc1ccc(O)cc1)NC(=O)CCc1ccco1 (configuration not stated)	?	?	?	?	0	18*[may fluoresce violet]
CSc1ccccc1OCc1cc(C(=O)N(C)Cc2cnccn2)no1	94	95	101	90	0	102
O=C1c2ccccc2C2=Nc3ccccc3SC(c3cccc(F)c3)C12 (configuration not stated)	94	101	180*	119	0	103
CCc1ccccc1NC(=O)C(C#N)Cc1cccnc1 (configuration not stated)	?	?	209*[may fluoresce violet]	93	0	61
CCCn1ncc(CN2CCC(C(=O)Nc3cccc(-c4cccc(F)c4)c3)CC2)c1C	96	97	103	99	0	99
O=C(Nc1ccncc1)Nc1cccc(F)c1	91	81	105	77	0	117
O=C(CN1C(=O)/C(=C\C=C\c2ccccc2)SC1=S)Nc1ccc(F)cc1	94	93	93	87	0	98
COc1ccc(C)cc1NC(=S)N1CC(C)OC(C)C1 (configuration not stated)	111	106	110	110	0	108
CCN(CC)S(=O)(=O)c1cccc(NC(=O)C2CC(=O)N(c3ccc4c(c3)OCCO4)C2)c1 (configuration not stated)	101	100	104	104	0	102
N=c1c(C(=O)NCc2ccco2)cc2c(=O)n3ccccc3nc2n1Cc1ccc(Cl)cc1	·	?	100	104	0	94
CCCCN(C(=O)CCC(=O)Nc1cc(C)on1)C(C(=O)NC1CCCC1)c1ccccc1OCC (configuration not stated)	?	?	420*[may fluoresce violet]	85	0	70
COc1ccc(OC)c(/C=C2\NC(=O)NC2=O)c1	96	100	108	91	0	107
N#Cc1c(N)c(C(=O)c2ccc(Cl)cc2)n2c1CCC2	?	?	248*[may fluoresce violet]	85	0	·
SMILES	AGP1-GFP MLPCN	CIT2-GFP yeast	MEP2-GFP yeast	LAP4 TOR yeast	Efflux pump mplx	RPL19A-GFP yeast
N#C/C(=C\c1ccc(-c2nc3ccccc3s2)o1)C(N)=O	97	90	88	93	0	95
O=C(Nc1cccc(OC(=O)c2cccnc2)c1)c1cccnc1	21	?	194*[may fluoresce violet]	103	0	59
Cc1ccnc(SCC(=O)N2CCC(C(N)=O)CC2)n1	?	?	358*[may fluoresce violet]	98	0	15*[may fluoresce violet]
COc1ccc(/C=N/NC(=O)C2(C)NC(C)(C)Cc3ccccc32)cc1 (configuration not stated)	160*	148	239*	158*	0	80
Oc1cc(-c2ccncc2)cc2cccnc12	107	95	106	117	0	101
O=C(OCn1nnc2ccccc2c1=O)c1ccco1	90	97	101	102	0	94
C=CCOc1ccc(C(=O)n2cc(C(=O)OC)c3ccccc32)cc1	90	92	186*	106	0	99
COc1cc(SC)ccc1C(=O)NCCCn1ccnc1	?	?	575*[may fluoresce violet]	138	0	39*[may fluoresce violet]
O=C(N/N=C/c1ccc(O)cc1)NC12CC3CC(CC(C3)C1)C2	?	?	351*[may fluoresce violet]	61	0	39*[may fluoresce violet]
Cc1noc(C)c1COc1ccccc1C(=O)N1CCN(c2cccc(Cl)c2)CC1	102	93	101	101	0	99
O=[N+]([O-])c1cnc2ccccc2c1	97	107	96	84	-1	99
O=C(O)c1cc(NC(=O)c2cccc(N3C(=O)c4ccccc4C3=O)c2)cc(C(=O)O)c1	96	93	105	74	0	108
O=C(N/N=C\c1ccc(S(=O)(=O)O)o1)c1ccc2c(c1)OCO2	102	103	108	93	0	104
O=C1OC2(c3ccccc31)c1cc(I)c(O)c(I)c1Oc1c2cc(I)c(O)c1I	90	169*	257*	243*	0	119
N#CCc1ccc(Oc2ncccn2)cc1	100	91	98	105	0	97
COC(=O)Nc1ccc2c(c1)N(C(=O)CCN1CCN3CCCC3C1)c1ccccc1CC2 (configuration not stated)	131	100	229*!	157*!	0	80
Cc1cc(NC2CCCCC2)nc(NCc2ccccc2)n1	108	115	114	103	0	111
COc1ccc(NC(=O)c2c(F)cccc2Cl)cc1S(=O)(=O)N1CCOCC1	99	101	105	96	0	102
